Measured potencies and affinities stand elsewhere. Activity calls are given as the source filed them.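 Rule for the calls: active = peak inhibition of the KCNQ2 potassium channel over 30% at some tested dose, with a fitted dose response curve; inactive = no inhibition at any dose, or no curve fitted.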
Biological target: Potassium voltage-gated channel subfamily KQT member 2 (Rattus norvegicus) (UniProt O88943)
Assay: block of rat KCNQ2 potassium channel – cell-based, FluxOR thallium flux, concentration-response, selectivity assay for TASK1 inhibitor project, SAR follow-up (AID 652192)

Sequence of Potassium voltage-gated channel subfamily KQT member 2 (Rattus norvegicus) (O88943 whole entry, looked up): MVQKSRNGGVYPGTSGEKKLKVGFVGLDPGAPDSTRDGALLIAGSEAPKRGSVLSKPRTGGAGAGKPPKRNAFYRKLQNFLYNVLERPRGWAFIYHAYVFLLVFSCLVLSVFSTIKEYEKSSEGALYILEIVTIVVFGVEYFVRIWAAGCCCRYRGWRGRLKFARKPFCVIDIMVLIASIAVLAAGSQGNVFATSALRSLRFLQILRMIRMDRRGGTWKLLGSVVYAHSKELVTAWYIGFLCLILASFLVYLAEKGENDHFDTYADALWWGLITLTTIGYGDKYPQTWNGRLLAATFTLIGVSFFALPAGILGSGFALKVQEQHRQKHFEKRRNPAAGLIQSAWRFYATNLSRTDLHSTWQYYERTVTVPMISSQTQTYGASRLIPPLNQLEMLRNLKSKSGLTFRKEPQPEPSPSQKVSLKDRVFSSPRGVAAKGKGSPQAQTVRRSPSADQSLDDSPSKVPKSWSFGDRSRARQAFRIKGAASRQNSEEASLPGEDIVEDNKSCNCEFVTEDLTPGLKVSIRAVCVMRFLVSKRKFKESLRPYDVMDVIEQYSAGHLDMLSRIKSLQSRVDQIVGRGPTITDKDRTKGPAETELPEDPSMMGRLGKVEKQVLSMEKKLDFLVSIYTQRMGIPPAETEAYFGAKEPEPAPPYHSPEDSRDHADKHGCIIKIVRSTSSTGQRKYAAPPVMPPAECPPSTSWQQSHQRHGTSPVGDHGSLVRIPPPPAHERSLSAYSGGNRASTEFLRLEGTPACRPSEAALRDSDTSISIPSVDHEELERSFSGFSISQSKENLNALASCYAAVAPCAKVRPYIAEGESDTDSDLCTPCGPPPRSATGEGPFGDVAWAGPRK

| Structure (SMILES) | outcome |
| --- | --- |
| Cc1cccc(C(=O)Nc2cccc(NC(=O)c3cccc(F)c3)c2)c1 | inactive |
| O=C(Nc1cccc(NC(=O)c2ccccc2)c1)c1ccccc1 | inactive |
| COc1ccc(C(=O)Nc2cccc(NC(=O)c3cccc(C)c3)c2)cc1 | inactive |
| CCOc1ccccc1NC(=O)c1cccc(NC(=O)C2CCOC2)c1 (stereo unspecified) | inactive |
| Cc1cccc(C(=O)Nc2cccc(NC(=O)c3cccc(C(F)(F)F)c3)c2)c1 | inactive |
| COc1ccccc1NC(=O)c1cccc(NC(=O)c2ccccc2C(F)(F)F)c1 | inactive |
| O=C(Nc1cccc(NC(=O)c2cccc(F)c2)c1)c1ccccc1 | inactive |
| Cc1cccc(C(=O)Nc2ccccc2NC(=O)c2ccccc2)c1 | inactive |
| CCOc1ccccc1C(=O)Nc1cccc(NC(=O)c2ccccc2OC)c1 | inactive |
| COc1ccccc1NC(=O)c1cccc(NC(=O)CC2CCCC2)c1 | inactive |
| CCOc1ccccc1NC(=O)c1cccc(NC(=O)c2ccccc2C(F)(F)F)c1 | inactive |
| COc1ccccc1C(=O)Nc1cccc(NC(=O)c2cccc(C)c2)c1 | inactive |
| Cc1cccc(S(=O)(=O)Nc2cccc(NC(=O)c3ccccc3)c2)c1 | inactive |
| COc1cccc(OC)c1C(=O)Nc1cccc(NC(=O)c2cccc(C)c2)c1 | inactive |
| Cc1cccc(C(=O)Nc2cccc(NC(=O)c3cccs3)c2)c1 | inactive |
| Cc1cccc(C(=O)Nc2cccc(NC(=O)c3ccc(C(C)(C)C)cc3)c2)c1 | inactive |

Reference: PubChem BioAssay AID652192 (Johns Hopkins Ion Channel Center, 2013)
